An excerpt weighted towards active compounds, which were near 4.8% of everything screened.
CSC inhib: cancer stem cell viability inhibitors, primary screen, luminescence; cancer stem cell-like cells viability; inhibition, % at 7.5 µM; hit rate 1.1% among 300,000; in the data active means inhibition above about 75%; inconclusive means no clear call, values can overlap the other calls; tested in HMLE shEcad cells
Beta apoptosis: inhibitors of cytokine-induced beta cell apoptosis, primary screen, luminescence | INS-1E cytokine-induced death, ATP luminescence, 48 h; percent of positive-control rescue, neutral wells zero | protection from apoptosis, % (test concentration not listed) | hit rate 0.8% among 300,000 | AID 435005, 2010;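 active means Every replicate reaches about 75%, or at least half do and their mean reaches it too, limit read from the data; inconclusive means At least half of replicates reach the limit but their mean does not; inactive means Under half of replicates reach the limit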;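 further: 0% = cytokine-treated negative control wells and 100% = positive control rescue; higher means more ATP so stronger rescue from cytokine killing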
Mdm2-MdmX inh: inhibitors of human Mdm2-MdmX association, primary screen, cell-based, luminescence, split luciferase, SaOS-2, uHTS. inhibition, % at 8 µM. AID 485346, 2010. hit rate 3% among 330,000. SaOS-2 split-luciferase Mdm2/MdmX complementation;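 active means inhibition of at least 50% at 8 µM in the primary screen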
Target sequence (O15151 whole entry, looked up): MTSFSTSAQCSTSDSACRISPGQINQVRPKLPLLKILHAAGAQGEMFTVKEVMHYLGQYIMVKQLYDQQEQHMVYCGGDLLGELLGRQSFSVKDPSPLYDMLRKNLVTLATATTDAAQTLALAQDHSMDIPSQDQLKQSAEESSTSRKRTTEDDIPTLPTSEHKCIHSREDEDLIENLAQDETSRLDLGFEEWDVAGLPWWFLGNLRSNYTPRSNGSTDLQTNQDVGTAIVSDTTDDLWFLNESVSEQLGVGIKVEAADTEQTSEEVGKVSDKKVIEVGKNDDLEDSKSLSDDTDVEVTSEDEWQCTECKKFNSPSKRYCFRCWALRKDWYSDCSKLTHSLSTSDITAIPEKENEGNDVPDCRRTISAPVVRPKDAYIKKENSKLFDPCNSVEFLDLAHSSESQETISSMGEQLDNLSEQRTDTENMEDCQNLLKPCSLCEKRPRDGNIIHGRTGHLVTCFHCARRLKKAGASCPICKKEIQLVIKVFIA
Target sequence (Q00987 whole entry, looked up): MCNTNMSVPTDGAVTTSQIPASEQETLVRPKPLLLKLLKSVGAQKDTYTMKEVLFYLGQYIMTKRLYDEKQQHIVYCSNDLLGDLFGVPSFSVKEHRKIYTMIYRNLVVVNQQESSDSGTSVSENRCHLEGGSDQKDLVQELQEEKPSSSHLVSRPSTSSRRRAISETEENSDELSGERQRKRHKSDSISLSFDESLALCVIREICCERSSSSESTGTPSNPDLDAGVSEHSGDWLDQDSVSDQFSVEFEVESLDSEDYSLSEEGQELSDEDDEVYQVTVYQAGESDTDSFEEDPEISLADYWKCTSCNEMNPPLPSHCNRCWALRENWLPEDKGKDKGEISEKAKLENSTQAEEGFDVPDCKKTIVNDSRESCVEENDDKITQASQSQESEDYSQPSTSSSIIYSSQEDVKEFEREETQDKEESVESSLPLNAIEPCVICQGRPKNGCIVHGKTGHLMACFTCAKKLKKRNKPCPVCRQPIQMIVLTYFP
MPTP inh: mitochondrial permeability transition pore inhibitors, primary screen, biochemical, isolated mouse mitochondria, absorbance; AID 602449, 2012; inhibition, % at 10 µM; Ca2+ swelling absorbance, 30 min; hit rate 1.4% among 360,000;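 active means inhibition of 50% or more, scaled per plate between neutral and stimulator controls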;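 further: 0% = DMSO wells given calcium and 100% = 1 mM EGTA wells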
Calb FLC: C. albicans growth inhibition with fluconazole, primary screen, CaCi-2 strain, Alamar Blue fluorescence | hit rate 0.57% among 300,000 | AID 1979, 2009 | C. albicans CaCi-2 (fluconazole-resistant clinical isolate) + fluconazole, 48 h | growth inhibition, % (test concentration not listed);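 active means growth inhibition above about 58% in most replicates, limit read from the data, passing the limit was not always enough; inconclusive means exactly half the replicates above a set limit; inactive means most replicates below a set limit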;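 further: all wells also contain fluconazole at 8 µg/ml as a sub-toxic cotreatment; 0% = median of DMSO wells and 100% = median of geldanamycin control wells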
Mdm2-MdmX conf: Mdm2-MdmX complex disruptors, retested hits, confirmation, luminescence, single concentration; hit rate 55% among 10,000; Mdm2-MdmX binding, luminescent assay; inhibition, % at 8 µM; shares compounds with Mdm2-MdmX inh; AID 489028, 2010; in the data active means inhibition above about 40%
FLuc counter: full-length luciferase signal inhibition, confirmation, counter-screen for Mdm2/MdmX interaction inhibitor project, cell-based, single concentration, SaOS-2 | hit rate 77% among 6,200 | SaOS-2 full-length luciferase counterscreen, luminescence | shares compounds with Mdm2-MdmX inh | inhibition, % at 8 µM;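 active means mean inhibition at 8 µM reaching about 37%, which flags the compound as non-specific, limit read from the data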;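 further: p53-null SaOS-2 cells with luciferase driven by a doxycycline-inducible promoter; compound on cells about two nights before reading with doxycycline added after day one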
An asterisk follows results filed as active.

Cc1cccc(C(O)c2ncc(-c3ccc(Cl)cc3)[nH]2)c1C (configuration not stated) was read as MPTP inh 1.
Cc1cc(N2CCCCC2)n2ncc(-c3ccccc3)c2n1 was read as CSC inhib 23, Beta apoptosis -1, Mdm2-MdmX inh 40, MPTP inh 1 and Calb FLC 5.
For CC(C)C[C@H](NC(=O)c1nc[nH]c1C(=O)N[C@@H](CCCCNC(=O)OC(C)(C)C)C(=O)OC(C)(C)C)C(=O)OC(C)(C)C the results were CSC inhib 60, Beta apoptosis 27, Mdm2-MdmX inh 73*, MPTP inh -1, Calb FLC 3 and Mdm2-MdmX conf -17.
`O=C(c1cccc(Oc2c(Cl)cccc2[N+](=O)[O-])c1)N1CCCCC1` gave CSC inhib -14, Beta apoptosis 0, Mdm2-MdmX inh 2, MPTP inh 0 and Calb FLC 4.
For O=C1/C(=C\c2c(NCCOCCO)nc3ccccn3c2=O)SC(=S)N1Cc1ccco1 the results were Mdm2-MdmX inh 54*, MPTP inh 6, Calb FLC 1 and Mdm2-MdmX conf 28.
O=C(N/N=C/c1cccs1)c1cccc(NC(=O)c2ccc(Cl)cc2)c1 was read as CSC inhib inconclusive, Beta apoptosis 67, Mdm2-MdmX inh 57*, Calb FLC 17 and Mdm2-MdmX conf 3.
`COC(=O)c1[nH]c2ccc(F)cc2c1NS(=O)(=O)c1ccc(OC)cc1` gave CSC inhib 56, Beta apoptosis 7, Mdm2-MdmX inh 57*, MPTP inh -1, Calb FLC -2, Mdm2-MdmX conf 58* and FLuc counter 62*.
`Cc1ccc(-c2nnn(CC(=O)N(CC(=O)NC3CCCC3)c3ccc(F)c(Cl)c3)n2)o1` gave Beta apoptosis 9, Mdm2-MdmX inh 60*, MPTP inh 1, Calb FLC 0 and Mdm2-MdmX conf 15.
`CCc1nnc(NC(=O)Nc2ccc(Cl)cc2)s1` gave CSC inhib -3, Beta apoptosis 14, Mdm2-MdmX inh -56, MPTP inh 6 and Calb FLC -1.
Screening N=c1n(Cc2ccccc2Cl)c2ccccc2n1CC(O)c1ccco1 (configuration not stated) returned CSC inhib 2, Beta apoptosis 4, Mdm2-MdmX inh 48, MPTP inh -1 and Calb FLC -14.
Screening CC(=O)Oc1ccccc1Cn1c(C)c(C(=O)NCc2cccc(Cl)c2)sc1=O returned MPTP inh -1.
Screening COc1cc(C(=O)NCC(=O)N2CCN(S(=O)(=O)c3cc(C)ccc3C)CC2)cc(OC)c1OC returned CSC inhib 31, Beta apoptosis 1, Mdm2-MdmX inh 53*, MPTP inh -1, Calb FLC 2, Mdm2-MdmX conf 52* and FLuc counter 42*.
`Cc1ccc(C)c(N2CCN(C(C(=O)NC3CCCC3)C(C)C)CC2)c1` (configuration not stated) gave MPTP inh -1.
Screening CCOC(=O)[C@]12CCCC=C1N(Cc1ccc3c(c1)OCO3)C(=O)[C@H](CC(=O)NCc1cccc(C(F)(F)F)c1)C2 returned MPTP inh -2.
Cc1cc(C)nc(NS(=O)(=O)c2ccc(NC(=O)Cc3ccccc3F)cc2)n1 was read as CSC inhib -11, Mdm2-MdmX inh -7, MPTP inh 0 and Calb FLC 3.
Screening COc1ccc2c(c1)[nH]c(=O)c1sc3ccccc3c12 returned CSC inhib -4, Beta apoptosis 22, Mdm2-MdmX inh 60*, MPTP inh 2, Calb FLC 6 and Mdm2-MdmX conf 19.
Cc1ccc(O)c(C(=O)CC(=O)c2ccc(C(C)(C)C)cc2)c1 was read as CSC inhib 10, Beta apoptosis 3, Mdm2-MdmX inh 19, MPTP inh 2 and Calb FLC -2.
COc1ccc(S(=O)(=O)N2CCCOC2CNC(=O)C(=O)NCCc2ccco2)cc1C (configuration not stated) was read as CSC inhib 17, Beta apoptosis 0, Mdm2-MdmX inh 53*, MPTP inh -1, Calb FLC 1, Mdm2-MdmX conf 60* and FLuc counter 61*.
For Cc1cc(=O)[nH]c(SCC(=O)Nc2ccc(F)cc2)c1C#N the results were CSC inhib -11, Beta apoptosis -1, Mdm2-MdmX inh 11, MPTP inh 6 and Calb FLC 21.
`CCOC(=O)C(CC)/C(C)=N\NC(=O)c1ccccc1O` (configuration not stated) gave CSC inhib 41, Beta apoptosis 33, Mdm2-MdmX inh 68*, MPTP inh -8, Calb FLC inconclusive, Mdm2-MdmX conf 50* and FLuc counter 77*.
`Nc1[nH]n2c(=O)c3c(nc2c1N=Nc1ccc(Cl)cc1)CCCC3` gave CSC inhib 41, Beta apoptosis -1, Mdm2-MdmX inh 53*, MPTP inh 5, Calb FLC 14 and Mdm2-MdmX conf 26.
For CCC(C)Nc1nc(-c2ccccn2)nc2ccccc12 (configuration not stated) the results were CSC inhib 29, Beta apoptosis 90*, Mdm2-MdmX inh 82*, MPTP inh 0, Calb FLC -5, Mdm2-MdmX conf 58* and FLuc counter 29.
`O=C(CCN1C(=O)/C(=C\c2cccc(Br)c2)SC1=S)N1CCOCC1` gave CSC inhib 18, Beta apoptosis -40, Mdm2-MdmX inh 61*, MPTP inh 4, Calb FLC 10, Mdm2-MdmX conf 47* and FLuc counter 21.
O=C(Nc1nnc(CCN2CCCCC2)s1)c1ccccc1Cl was read as CSC inhib -11, Beta apoptosis -7, Mdm2-MdmX inh 18, MPTP inh 4 and Calb FLC 2.
Screening O=C1c2c(-c3ccc(Br)cc3)noc2CCN1Cc1cn(-c2ccccc2)nn1 returned MPTP inh -2.
NC(=O)c1nc(-c2ccco2)nc2c1[nH]c(=O)n2-c1ccc(Cl)c(Cl)c1 was read as CSC inhib 1, Beta apoptosis 30, Mdm2-MdmX inh 75*, MPTP inh 2, Calb FLC -1 and Mdm2-MdmX conf 14.
Screening NC(=O)c1nsc(C(=O)N(c2ccccc2F)C(C(=O)NCc2ccccc2)c2ccc(O)cc2)c1N (configuration not stated) returned CSC inhib 18, Beta apoptosis 7, Mdm2-MdmX inh 52*, MPTP inh 0, Calb FLC 1, Mdm2-MdmX conf 66* and FLuc counter 77*.
`Nc1ccc(N(CCO)CCO)cc1` gave CSC inhib 3, Beta apoptosis -1, Mdm2-MdmX inh 4, MPTP inh 4 and Calb FLC 43.

High-throughput results: PubChem BioAssay, several laboratories
